# Assay results reported in PubChem BioAssay (EPA / NIEHS).
# Where “and” joins values, the source holds several entries; their conditions need not be identical. Equal entries are not always repeated. Records with an inconclusive call do not appear. A structure can be active in one record and inactive in another. Calls of active or inactive are those of the source. Rule for the calls, unless noted: active = hit-call score of the fitted dose curve at least 0.9, where 1 is the maximum; inactive = score below 0.9.
# Assays:
# DIO1 (gene 1733) = experiment: CCTE_GLTED_hDIO1: CCTE's human Deiodinase 1 (DIO1) Inhibition Assay, Great Lakes Toxicology and Ecology Division (GLTED) Lab (AID 2283987; active = hit-call score of the fitted dose curve at least 0.9, where 1 is the maximum;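 note: isolated human DIO1 enzyme in a cell-free setup rather than cells; enzyme activity read as free iodide liberated from substrate via Sandell-Kolthoff colorimetry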)
# In short: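 Cell-free human DIO1 enzyme was incubated with test chemical for 3 h, and iodide released from substrate was measured by Sandell-Kolthoff absorbance. Loss of signal versus DMSO baseline indicated inhibition; plates were run in triplicate.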
# [1] = molecular target: Nucleoli Translocation, AR (gene 367) (UniProt P10275); experiment: UPITT_HCI_U2OS_AR_TIF2_Nucleoli_Antagonist: University of Pittsburgh U2OS Androgen Receptor-Transcriptional Intermediary Factor 2 (AR-TIF2) Antagonism High Content Imaging Assay for Nucleoli Translocation (AID 2283997; active = hit-call score of the fitted dose curve at least 0.9, where 1 is the maximum)
# Chain of Nucleoli Translocation, AR (gene 367) (P10275 whole entry, looked up, the tested form may be a part): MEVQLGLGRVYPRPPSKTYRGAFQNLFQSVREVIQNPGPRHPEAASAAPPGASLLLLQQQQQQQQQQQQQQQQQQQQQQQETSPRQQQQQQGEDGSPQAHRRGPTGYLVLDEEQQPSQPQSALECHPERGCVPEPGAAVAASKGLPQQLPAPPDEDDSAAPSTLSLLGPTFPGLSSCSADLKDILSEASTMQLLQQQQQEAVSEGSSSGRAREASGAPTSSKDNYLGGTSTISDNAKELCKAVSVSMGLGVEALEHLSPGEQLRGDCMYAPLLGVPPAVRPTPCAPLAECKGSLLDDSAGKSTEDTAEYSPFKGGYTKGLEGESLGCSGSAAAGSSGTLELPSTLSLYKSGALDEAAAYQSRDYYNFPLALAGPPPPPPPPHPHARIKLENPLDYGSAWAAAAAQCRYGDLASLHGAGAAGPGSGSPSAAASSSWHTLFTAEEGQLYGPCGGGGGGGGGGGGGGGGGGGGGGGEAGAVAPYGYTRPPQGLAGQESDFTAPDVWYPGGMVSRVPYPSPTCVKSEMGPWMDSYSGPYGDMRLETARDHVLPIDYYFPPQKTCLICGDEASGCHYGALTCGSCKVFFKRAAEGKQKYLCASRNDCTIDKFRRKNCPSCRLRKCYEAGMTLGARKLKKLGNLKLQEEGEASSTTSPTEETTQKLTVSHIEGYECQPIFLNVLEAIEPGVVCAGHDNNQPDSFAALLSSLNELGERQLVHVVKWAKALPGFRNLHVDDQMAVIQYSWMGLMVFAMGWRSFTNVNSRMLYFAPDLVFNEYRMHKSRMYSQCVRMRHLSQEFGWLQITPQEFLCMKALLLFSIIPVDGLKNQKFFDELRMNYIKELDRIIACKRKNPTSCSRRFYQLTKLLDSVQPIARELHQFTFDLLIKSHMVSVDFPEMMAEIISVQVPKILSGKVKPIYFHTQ
# In short: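 Antagonism is read as loss of nucleolar AR-RFP signal relative to DHT, imaged in U2OS cells also carrying GFP-TIF2. Compounds screened at 20 uM final, 0.2% DMSO; primary actives retested in triplicate.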
# [2] = molecular target: Nucleoli Translocation, AR (gene 367) (UniProt P10275); experiment: UPITT_HCI_U2OS_AR_TIF2_Nucleoli_Agonist: University of Pittsburgh U2OS Androgen Receptor-Transcriptional Intermediary Factor 2 (AR-TIF2) Agonism High Content Imaging Assay for Nucleoli Translocation (AID 2283998; active = hit-call score of the fitted dose curve at least 0.9, where 1 is the maximum)
# In short: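 Cells express human AR fused to red fluorescent protein and TIF2 fused to GFP. Red fluorescence in the nucleolar region was quantified by high-content imaging and fitted as gain-of-signal against a DMSO baseline. Compounds were tested at 0.195 to 50 uM final (0.5% DMSO).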
# [3] = molecular target: Ratio of Nucleoli Translocation and Cytoplasm, AR (gene 367) (UniProt P10275); experiment: UPITT_HCI_U2OS_AR_TIF2_Nucleoli_Cytoplasm_Ratio_Antagonist: University of Pittsburgh U2OS Androgen Receptor-Transcriptional Intermediary Factor 2 (AR-TIF2) Antagonism High Content Imaging Assay for Ratio of Nucleoli Translocation and Cytoplasm (AID 2283999; active = hit-call score of the fitted dose curve at least 0.9, where 1 is the maximum;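 note: antagonists lower the DHT-driven ratio of nucleolar to cytoplasmic red signal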)
# Chain of Ratio of Nucleoli Translocation and Cytoplasm, AR (gene 367) (P10275 whole entry, looked up): as the sequence (P10275 whole entry, looked up, the tested form may be a part) above
# In short: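 High-content imaging of red fluorescence ratio, nucleoli versus cytoplasm, in U2OS expressing AR-RFP and TIF2-GFP, fitted relative to DHT. Compounds tested once at 20 uM final, then 0.195 to 50 uM final in serial dilution.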
# [4] = molecular target: Ratio of Nucleoli Translocation and Cytoplasm, AR (gene 367) (UniProt P10275); experiment: UPITT_HCI_U2OS_AR_TIF2_Nucleoli_Cytoplasm_Ratio_Agonist: University of Pittsburgh U2OS Androgen Receptor-Transcriptional Intermediary Factor 2 (AR-TIF2) Agonism High Content Imaging Assay for Ratio of Nucleoli Translocation and Cytoplasm (AID 2284000; active = hit-call score of the fitted dose curve at least 0.9, where 1 is the maximum;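 note: hits raise the red nucleolar to cytoplasm ratio above vehicle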)
# In short: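 Compounds tested at 20 uM final in primary screen (0.2% DMSO) and 0.195-50 uM final in dose-response (0.5% DMSO). Imaging of human U2OS cells bearing RFP-AR and GFP-TIF2; endpoint is nucleoli/cytoplasm red signal ratio, positive direction relative to DMSO.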
# [5] = CCTE_Simmons_MITO_basal_resp_rate: CCTE's HepG2 Seahorse XF Respirometric Screening Assay at Basal Respiratory State, Simmons Lab (AID 2284001); details: actives raise or lower the signal
# In short: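 Basal-phase OCR in HepG2 cells, read at 6-min intervals across a 72-min run, with test compound injected at 125 nM–100 uM final (7 points). Fitted both directions against DMSO; three biological replicates per concentration.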
# [6] = CCTE_Simmons_MITO_max_resp_rate: CCTE's HepG2 Seahorse XF Respirometric Screening Assay at Maximal Respiratory State [uncoupled], Simmons Lab (AID 2284002); details: actives raise or lower the signal
# In short: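 HepG2 oxygen consumption was read on a Seahorse XF96 after FCCP uncoupler injection, following test compound injection; 7 concentrations, 125 nM–100 uM final, three biological replicates. Bidirectional fitting against DMSO vehicle baseline.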
# [7] = CCTE_Simmons_MITO_inhib_resp_rate: CCTE's HepG2 Seahorse XF Respirometric Screening Assay at Inhibited Respiratory State [full ETC block], Simmons Lab (AID 2284006); details: actives raise or lower the signal
# In short: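 This endpoint is the respiration rate remaining after rotenone/antimycin A block, in HepG2 cells on a Seahorse XF96. Chemicals spanned 125 nM–100 uM final, in three biological replicates. OCR was read every 6 minutes for 72 minutes and compared with DMSO vehicle.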
# [8] = CCTE_Shafer_MEA_acute_firing_rate_mean: CCTE's Neural Acute Assay for Mean Firing Rate, Shafer Lab (AID 2284009);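 note: analyzed for loss of signal so actives lower firing rate relative to DMSO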
# In short: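 Primary rat cortical neurons on 16-electrode MEA wells were exposed on DIV 13 or 15 to compound (0.03-40 uM). Spike counts per recording time, averaged over electrodes, were compared between 40-min baseline and 40-min post-exposure recordings as percent change.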
# [9] = CCTE_Harrill_HTTr_Apoptosis_MCF7: CCTE's 6-hour Apoptosis Assessment for the High-Throughput Transcriptomics (HTTr) Platform, in MCF-7 cells cultured in DMEM + 10% fetal bovine serum, Harrill Lab (AID 2284011)
# In short: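 MCF-7 cells in DMEM + 10% fetal bovine serum were exposed to chemicals for 6 hours over an eight-point dilution series. Caspase-3/7 activation was imaged by high content imaging with CellEvent Caspase 3/7 Green; bidirectional fitting used DMSO as baseline.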
# [10] = CCTE_Harrill_HTTr_CellCount_MCF7: CCTE's Cell Proliferation Assessment for the High-Throughput Transcriptomics (HTTr) Platform, Harrill Lab (AID 2284012; active = hit-call score of the fitted dose curve at least 0.9, where 1 is the maximum;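 note: cells exposed to compound for six hours; intended direction is loss of nuclei count meaning fewer cells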)
# In short: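 Cell count from high-content imaging of Hoechst-labeled nuclei serves as viability/growth readout. Chemicals were applied to MCF-7 cells in eight concentrations for six hours, with fitting in both directions relative to DMSO.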
# [11] = CCTE_Shafer_MEA_acute_burst_number: CCTE's Neural Acute Assay for Single-Electrode Bursts, Shafer Lab (AID 2284013)
# In short: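 Primary rat cortical neurons on 16-electrode MEA wells, DIV 13 or 15, exposed to compound (0.03-40 uM; ≥3 wells); 40-min recordings at 37 C before and after treatment. Burst count expressed as percent change from baseline, DMSO as negative control.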
# [12] = CCTE_Shafer_MEA_acute_burst_duration_mean: CCTE's Neural Acute Assay for Mean Burst Duration, Shafer Lab (AID 2284014);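 note: hits are decreases in mean burst duration relative to DMSO controls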
# In short: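 Mean burst duration was compared between a 40 min baseline and a 40 min recording in the presence of compound (0.03-40 uM, 37 C), giving percent change per well. Cultures were rat cortical neurons at DIV 13 or 15; wells needed ≥10 active electrodes.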
# [13] = CCTE_Shafer_MEA_acute_burst_percentage_mean: CCTE's Neural Acute Assay for Percentage of Spikes in a Burst, Shafer Lab (AID 2284017);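 for AC50: curve fitted for loss of signal so potency reflects decreased burst percentage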
# In short: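 Well-level mean burst percentage from a 40-min recording after compound (0.03-40 uM) expressed as percent change from a 40-min baseline at 37C. Cultures: primary rat cortical neurons on MEA, dosed on DIV 13 or 15; fitted downward relative to DMSO.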
# [14] = CCTE_Shafer_MEA_acute_burst_percentage_std: CCTE's Neural Acute Assay for Standard Deviation of Burst Percentage, Shafer Lab (AID 2284018);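 note: fitted in the negative direction so actives lower burst percentage SD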
# In short: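 Value is percent change from baseline in the across-electrode SD of spikes-in-bursts percentage, wells with >/= 10 active electrodes. Acute 40-min exposure to 0.03-40 uM on DIV 13 or 15 rat cortical cultures, recorded at 37 C after 40-min baseline.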
# [15] = CCTE_Shafer_MEA_acute_per_network_burst_spike_number_mean: CCTE's Neural Acute Assay for Average Number of Spikes in a Network Burst, Shafer Lab (AID 2284019);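 for AC50: curve fitted for loss of signal so actives reduce spikes per network burst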
# In short: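 Percent change from baseline in mean spikes per network burst, spikes detected at 8x rms noise. Each compound at 0.03-40 uM in at least three wells of rat cortical cultures, recorded 40 min before and 40 min during exposure.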
# [16] = CCTE_Shafer_MEA_acute_per_network_burst_spike_number_std: CCTE's Neural Acute Assay for Standard Deviation of Number of Spikes in a Network Burst, Shafer Lab (AID 2284020);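 note: fitted for decrease in spike-number SD versus DMSO so actives lower it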
# In short: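 Endpoint: percent change from 40 min baseline in standard deviation of spikes per network burst, after 40 min compound exposure (0.03-40 uM, 37 C). Cortical rat neurons on MEA at DIV 13 or 15; spikes detected at 8x rms noise, 300-5000 Hz band-pass.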
# [17] = CCTE_Shafer_MEA_acute_per_network_burst_electrodes_number_mean: CCTE's Neural Acute Assay for Mean Number of Electrodes in a Network Burst, Shafer Lab (AID 2284021);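 note: curves fitted for decreases only so hits reduce electrodes per burst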
# In short: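 Rat primary cortical neurons on 16-electrode MEA wells were recorded 40 min at baseline on DIV 13 or 15, then 40 min after compound (0.03-40 uM), at 37 C. Value is percent change per well, fitted in loss direction versus DMSO.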
# [18] = CCTE_Shafer_MEA_acute_network_burst_percentage: CCTE's Neural Acute Assay for Percentage of Network Bursts, Shafer Lab (AID 2284022);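 note: curves fitted for loss so actives lower network burst percentage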
# In short: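 Primary rat cortical neurons on 16-electrode MEA wells, treated on DIV 13 or 15 with compound (0.03-40 uM); 40-min baseline and 40-min post-exposure recordings at 37 C. Value is percent change in spikes within network bursts versus baseline, DMSO negative control.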
# [19] = CCTE_Harrill_HTTr_Viability_MCF7: CCTE's 6-hour Cell Viability Assessment for the High-Throughput Transcriptomics (HTTr) Platform, in MCF-7 cells cultured in DMEM + 10% fetal bovine serum, Harrill Lab (AID 2284010)
# In short: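 Propidium iodide exclusion, imaged by high-content analysis, gauged viability after a six-hour exposure across eight concentrations. Cells were MCF-7 grown in DMEM with 10% fetal bovine serum; fits run in both directions against DMSO.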
smiles,measurement,setting,value
N#Cc1nn(-c2c(Cl)cc(C(F)(F)F)cc2Cl)c(N)c1S(=O)C(F)(F)F (stereo not given),AC50,DIO1 (gene 1733),50.6 µM (active)
same,outcome,[1],inactive
same,outcome,[2],inactive
same,outcome,[3],inactive
same,outcome,[4],inactive
same,outcome,[5],inactive
same,outcome,[6],inactive
same,outcome,[7],inactive
same,AC50,[8],10.3 µM (active) and 9.11 µM (active)
same,outcome,[9],inactive
same,outcome,[10],inactive
same,outcome,[11],inactive
same,outcome,[12],inactive
same,AC50,[13],33.4 µM (active) and 24.2 µM (active)
same,AC50,[14],36.5 µM (active) and 3.5 µM (active)
same,AC50,[15],1.59 µM (active) and 666 nM (active)
same,outcome,[16],inactive
same,AC50,[17],1.36 µM (active) and 1.28 µM (active)
same,outcome,[18],inactive
CCCCNC(=O)n1c(NC(=O)OC)nc2ccccc21,outcome,[1],inactive
same,outcome,[2],inactive
same,outcome,[4],inactive
same,outcome,[9],inactive
same,outcome,[10],inactive
O=C(Nc1ccccc1)Nc1ccnc(Cl)c1,AC50,[2],84.5 µM (active)
same,outcome,[3],inactive
same,outcome,[4],inactive
same,AC50,[5],72.3 µM (active)
same,AC50,[6],50 µM (active)
same,outcome,[7],inactive
same,outcome,[9],inactive
same,outcome,[10],inactive
Cc1ccc(-c2c(Cl)nc(C#N)n2S(=O)(=O)N(C)C)cc1,AC50,DIO1 (gene 1733),43.7 µM (active)
same,outcome,[1],inactive
same,outcome,[2],inactive
same,outcome,[3],inactive
same,AC50,[5],0.982 µM (active)
same,AC50,[6],34 µM (active)
same,outcome,[7],inactive
same,outcome,[8],inactive
same,outcome,[9],inactive
same,outcome,[11],inactive
same,outcome,[12],inactive
same,outcome,[13],inactive
same,outcome,[14],inactive
same,outcome,[15],inactive
same,outcome,[16],inactive
same,outcome,[17],inactive
same,outcome,[18],inactive
COP(=S)(OC)Oc1nc(Cl)c(Cl)cc1Cl,outcome,[5],inactive
same,outcome,[6],inactive
same,outcome,[7],inactive
same,outcome,[8],inactive
same,outcome,[9],inactive
same,outcome,[10],inactive
same,outcome,[11],inactive
same,outcome,[12],inactive
same,AC50,[13],0.102 µM (active)
same,outcome,[14],inactive
same,outcome,[15],inactive
same,AC50,[16],358 nM (active)
same,outcome,[17],inactive
same,outcome,[18],inactive
CCCN(CCC)c1c([N+](=O)[O-])cc(S(N)(=O)=O)cc1[N+](=O)[O-],AC50,DIO1 (gene 1733),166 µM (active) [middle of 7 runs]
same,AC50,[5],30.7 µM (active)
same,outcome,[5],inactive
same,AC50,[6],34 µM (active)
same,outcome,[6],inactive
same,outcome,[7],inactive
same,AC50,[8],4.91 µM (active)
same,outcome,[9],inactive
same,outcome,[10],inactive
same,AC50,[11],4.69 µM (active)
same,outcome,[12],inactive
same,AC50,[13],5 µM (active)
same,outcome,[14],inactive
same,outcome,[15],inactive
same,outcome,[16],inactive
same,outcome,[17],inactive
same,outcome,[18],inactive
COc1cnc(OC)n2nc(NS(=O)(=O)c3c(OCC(F)F)cccc3C(F)(F)F)nc12,outcome,[9],inactive
same,outcome,[10],inactive
CCCCC(CC)COC(=O)c1ccccc1C(=O)OCC(CC)CCCC (stereo not given),outcome,[19],inactive
same,outcome,[9],inactive
same,outcome,[10],inactive
O=C(O)COc1nc(Cl)c(Cl)cc1Cl,outcome,[5],inactive
same,outcome,[6],inactive
same,outcome,[7],inactive
same,outcome,[9],inactive
same,outcome,[10],inactive
CCCCOC(=O)c1ccccc1C(=O)OCCCC,outcome,[9],inactive
CCOP(=S)(OCC)SCn1c(=O)oc2cc(Cl)ccc21,outcome,[8],inactive
same,outcome,[9],inactive
same,outcome,[10],inactive
same,outcome,[11],inactive
same,AC50,[12],20 µM (active)
same,AC50,[13],32.3 µM (active)
same,outcome,[14],inactive
same,outcome,[15],inactive
same,outcome,[16],inactive
same,AC50,[17],20 µM (active)
same,AC50,[18],29 µM (active)
CC(C)C1(C)N=C(c2nc3ccccc3cc2C(=O)O)NC1=O (stereo not given),outcome,[9],inactive
CCOC(=O)C(Cl)Cc1cc(-n2nc(C)n(C(F)F)c2=O)c(F)cc1Cl (stereo not given),outcome,[19],inactive
same,outcome,[9],inactive
same,outcome,[10],inactive
COC(=O)C(C)Oc1ccc(Oc2ccc(Cl)cc2Cl)cc1 (stereo not given),outcome,[8],inactive
same,outcome,[19],inactive
same,outcome,[9],inactive
same,outcome,[10],inactive
same,outcome,[11],inactive
same,outcome,[12],inactive
same,AC50,[13],20 µM (active)
same,outcome,[14],inactive
same,outcome,[15],inactive
same,outcome,[16],inactive
same,outcome,[17],inactive
same,AC50,[18],25.7 µM (active)
C=CC1(C)OC(=O)N(c2cc(Cl)cc(Cl)c2)C1=O (stereo not given),outcome,[9],inactive
same,outcome,[10],inactive
